Calls of active or inactive are those of the source.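 Rule for the calls: active = average half-effect concentration of 10 µM or less in every one of the four cell panels; inactive = the rest.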
These compounds were tested on HL-1 (assay: protection of cardiomyocytes from stress damage, SAR follow-up, cell-based, panel, H9c2 and HL-1, H2O2, 2-deoxyglucose, ATP luminescence (AID 651642;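 note: plate controls were H2O2 plus DMSO for no effect and cells kept without H2O2 for full effect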)). Conditions: H9c2/HL-1 cardiomyocyte H2O2 oxidative damage, mean of runs; activity: with H2O2, at 0.154 µM; outcome: with H2O2.
COC(=O)CNC(=O)c1cc(-c2cc(OC)c(OC)c(OC)c2)nc2ccccc12 was tested, and the activity was -2.8% (inactive).
With CCOC(=O)c1cccc(NC(=O)c2cc(-c3cc(OC)c(OC)c(OC)c3)nc3ccccc23)c1 the activity was 0.2% (active).
For COc1cc(-c2cc(C(=O)Nc3cccc(C(=O)NC4CC4)c3)c3ccccc3n2)cc(OC)c1OC, the activity was -0.15% (active).
COc1cc(-c2cc(C(=O)Nc3cccc(-c4nn[nH]n4)c3)c3ccccc3n2)cc(OC)c1OC was tested, and the activity was -2.86% (inactive).
For CCOC(=O)c1cccc(NC(=O)c2cc(-c3cc(OC)c(OC)c(OC)c3)nc3ccc(OC)cc23)c1, the activity was 8.27% (inactive).
COc1ccc2c(c1OC)C(=O)N1c3ccccc3C(=O)N(Cc3ccc(C)cc3)C21 (configuration not stated) was tested, and the activity was 9.89% (inactive).
In the case of COc1ccc2c(c1OC)C(=O)N1c3ccccc3C(=O)N(Cc3ccccc3Cl)C21 (configuration not stated), the activity is reported as 2.73% (inactive).
CCOC(=O)c1cccc(NC(=O)CNC(=O)c2cc(-c3cc(OC)c(OC)c(OC)c3)nc3ccccc23)c1 was tested, and the activity was -0.899% (inactive).
With CCOC(=O)c1ccc(NC(=O)c2cc(-c3cc(OC)c(OC)c(OC)c3)nc3ccccc23)cc1 the activity was 0.646% (inactive).
In the case of COc1cc(-c2cc(C(=O)NCC(=O)Nc3cccc(C(C)=O)c3)c3cc(Br)ccc3n2)cc(OC)c1OC, the activity is reported as -0.566% (active).
COc1cc(-c2cc(C(=O)Nc3cccc(C(C)=O)c3)c3cc(C)ccc3n2)cc(OC)c1OC was tested, and the activity was 2.4% (active).
With CCOC(=O)c1cccc(NC(=O)CNC(=O)c2cc(-c3cc(OC)c(OC)c(OC)c3)nc3ccc(C)cc23)c1 the activity was -1.48% (active).
With COc1cc(-c2cc(C(=O)NCC(=O)O)c3ccccc3n2)cc(OC)c1OC the activity was -0.263% (inactive).
COc1cc(-c2cc(C(=O)Nc3cccc(C(N)=O)c3)c3ccccc3n2)cc(OC)c1OC was tested, and the activity was -0.415% (active).
COc1cc(-c2cc(C(=O)NCC(=O)Nc3cccc(C(C)=O)c3)c3cc(F)ccc3n2)cc(OC)c1OC was tested, and the activity was -0.68% (active).
In the case of COc1cc(-c2cc(C(=O)Nc3cccc(C(C)=O)c3)c3ccccc3n2)cc(OC)c1OC, the activity is reported as -1.02% (active).
COc1cc(-c2cc(C(=O)NCC(=O)Nc3ccc(C(C)=O)cc3)c3ccccc3n2)cc(OC)c1OC was tested, and the activity was 0.684% (inactive).
In the case of CCOC(=O)c1cccc(NC(=O)c2cc(-c3cc(OC)c(OC)c(OC)c3)nc3ccc(C)cc23)c1, the activity is reported as 4.25% (inactive).
For COc1ccc2c(c1OC)C(=O)N1c3ccccc3C(=O)N(Cc3ccccc3Br)C21 (configuration not stated), the activity was -0.68% (inactive).
In the case of CCOC(=O)c1cccc(NC(=O)c2cc(-c3cc(OC)c(OC)c(OC)c3)nc3cc(Cl)ccc23)c1, the activity is reported as 1.44% (inactive).
COc1ccc2c(c1OC)C(=O)N1c3ccccc3C(=O)N(Cc3ccccc3F)C21 (configuration not stated) was tested, and the activity was 4.24% (inactive).
In the case of CCOC(=O)c1cccc(NC(=O)c2cc(-c3cc(OC)c(OC)c(OC)c3)nc3ccc(Cl)cc23)c1, the activity is reported as -1.55% (inactive).
For COc1ccc2c(c1OC)C(=O)N1c3ccccc3C(=O)N(Cc3c(Cl)cccc3Cl)C21 (configuration not stated), the activity was 2.81% (inactive).
With CCNC(=O)c1cccc(NC(=O)c2cc(-c3cc(OC)c(OC)c(OC)c3)nc3ccccc23)c1 the activity was -0.0361% (active).
In the case of COc1ccc2c(c1OC)C(=O)N1c3ccccc3C(=O)N(Cc3ccc(F)cc3)C21 (configuration not stated), the activity is reported as -2.95% (inactive).
COc1ccc2c(c1OC)C(=O)N1c3ccccc3C(=O)N(Cc3ccc(C)cc3C)C21 (configuration not stated) was tested, and the activity was -0.945% (inactive).
In the case of COc1cc(-c2cc(C(=O)Nc3cccc(C(C)=O)c3)c3cc(Br)ccc3n2)cc(OC)c1OC, the activity is reported as 1.55% (inactive).
For COc1ccc2c(c1OC)C(=O)N1c3ccccc3C(=O)N(Cc3ccccc3)C21 (configuration not stated), the activity was -5.45% (inactive).
COc1cc(-c2cc(C(=O)Nc3cccc(C(C)=O)c3)c3ccc(Cl)cc3n2)cc(OC)c1OC was tested, and the activity was -6.29% (active).
In the case of COC(=O)CNC(=O)c1cccc(NC(=O)c2cc(-c3cc(OC)c(OC)c(OC)c3)nc3ccccc23)c1, the activity is reported as -1.7% (active).
With COc1cc(-c2cc(C(=O)Nc3cccc(C(C)=O)c3)c3cccc(Cl)c3n2)cc(OC)c1OC the activity was -3.22% (inactive).
In the case of CCOC(=O)c1cccc(NC(=O)c2cc(-c3cc(OC)c(OC)c(OC)c3)nc3ccc(F)cc23)c1, the activity is reported as 5.11% (active).

— PubChem BioAssay AID651642 (Sanford-Burnham Center for Chemical Genomics, 2012)
